This note sets out measurements from PubChem BioAssay (NCATS).

Unmarked numbers belong to inactive results. Results filed as inconclusive are left out. Calls of active or inactive are those of the source. Unless noted, calls come from the whole dose curve; as a rule, active = well fitted curve in the direction sought with a large enough effect; inconclusive = small, poorly fitted or top-dose-only effect, or another doubt; inactive = no such curve, though single readings can be large; an effect the other way counts as inactive or inconclusive.

A short description of assay [1]: NCATS anti-infectives library activity on HEK293 viability as a counter-qHTS vs the C. elegans viability qHTS (AID 1745854).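 Note: HEK293 cells exposed to compounds for 24 hr before the viability read; % is set by controls: 0 for no effect and ±100 for the full control effect.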 An outline of the steps: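 Cytotoxicity in human HEK293 cells is measured by ATP-dependent CellTiter-Glo luminescence following a 24 hr incubation with titrated library compounds at 37C. Top final concentration is 41.7 uM.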
A general note: qHTS replaces the single test concentration by a dilution series.

The nature of assay [2]: NCATS anti-infectives library activity on the primary C. elegans qHTS viability assay (AID 1745855; calls by dose curve; note: potency is the fitted concentration of half-maximal effect). The essentials:
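Viability is taken from GFP fluorescence of PE254-GFP-FLuc C. elegans imaged by laser cytometry over 7 days. Ten L1 worms per well grow at 21 °C on TOP10 E. coli capsules with titrated compound; levamisole marks toxicity.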

Assay [3] is described as follows: qHTS for differential inhibitors of proliferation of Plasmodium falciparum line GB4 (AID 1816).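 Note: parasite growth measured after 72 h incubation; 0% = vehicle DMSO and -100% = reference inhibitor.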 The following applies: Potency: Plasmodium falciparum GB4 proliferation inhibition.
Assay [4] concerns the target Voltage-gated inwardly rectifying potassium channel KCNH2 (Homo sapiens) (UniProt Q12809). The assay is described as follows: qHTS Assay for Small Molecule Inhibitors of the Human hERG Channel Activity (AID 588834).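 Note: top concentration of the series differs between compounds; % is set by controls: 0 for no effect and ±100 for the full control effect; lower thallium flux fluorescence means stronger hERG block; nearly all actives have a fitted effect of over 50% in size.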 The essentials: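 U2OS cells BacMam-transduced with hERG, 2000 cells/well, compound ~10 min at 37 °C before stimulation buffer. FluxOR thallium flux fluorescence read kinetically on FDSS; decrease indicates block; AC50 from Hill fits.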

A short description of assay [5]: Viability counterscreen for agonist of constitutive androstane receptor (CAR) against the NCATS DSHEA and TCM libraries (AID 1794838).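 Note: HepG2 cells with CYP2B6 reporter and hCAR plus 0.75 µM PK11195 antagonist; 0% is about no effect.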 The essentials:
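HepG2-CYP2B6-hCAR cells (2,500/well) treated 24 h at 37C with compounds plus 0.75 uM PK11195; viability read by CellTiter-Fluor fluorescence, Ex/Em 405/540 nm.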
On the technique in general: A counterscreen serves to expose hits that act by an unwanted route or on another target.

Assay [6] has as its target Nuclear receptor subfamily 1 group I member 3 (Homo sapiens) (UniProt Q14994). In words: Primary qHTS for agonist of constitutive androstane receptor (CAR) against the NCATS DSHEA and TCM libraries (AID 1794839).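 Note: HepG2 cells expressing human CAR with a CYP2B6 reporter plus PK11195 antagonist; 0% is about no effect.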 An outline of the steps:
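HepG2-CYP2B6-hCAR cells, 2,500/well, attached 5 h, then dosed with 0.75 µM PK11195 (final) for 24 h at 37 °C. Luciferase luminescence read (ONE-Glo); CellTiter-Fluor viability (Ex/Em 405/540 nm) in same wells; CITCO positive control.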

Assay [7] is described as follows: HepG2 viability counterscreen (readout 2: ATP content) against the NCATS DSHEA and TCM libraries (AID 1794840). Note: 0% is about no effect. The essentials:
(§1)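 HepG2 cells, 1,000/well, attached ~4 h, then exposed ~24 h at 37C to substances. Protease activity read by fluorescence of 25 uM GF-AFC (Ex/Em 380/510 nm) after 30 min; ATP then by CellTiter-Glo luminescence.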

Assay [8] can be described thus: HepG2 viability counterscreen (readout 1: protease activity) against the NCATS DSHEA and TCM libraries (AID 1794841).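 Note: cells exposed to compounds for about 24 h before the protease read; 0% is about no effect.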 An outline of the steps:
as §1

Assay [9] concerns the target Cytochrome P450 3A4 (Homo sapiens) (UniProt P08684). The assay is described as follows: qHTS for inhibitors of CYP3A4 against the NCATS DSHEA and TCM libraries (AID 1919971).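 Note: % is set by controls: 0 for no effect and ±100 for the full control effect; inhibition lowers luminescence from luciferin made by CYP3A4.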 An outline of the steps: (§2)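 Light output from converted D-luciferin reports remaining CYP activity. Compounds preincubate with enzyme and substrate for 15 min; NADPH regeneration (1x final) runs the reaction for 30-45 min.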

The target of assay [10] is Cytochrome P450 2D6 (Homo sapiens) (UniProt P10635). In words: qHTS for inhibitors of CYP2D6 against the NCATS DSHEA and TCM libraries (AID 1919972). Note: % is set by controls: 0 for no effect and ±100 for the full control effect. An outline of the steps: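 Steps: enzyme plus luciferin substrate dispensed; test substances pinned; 15 min RT; 1x NADPH regenerating solution added, 30–45 min RT protected from light; detection reagent, 30 min RT; luminescence measured. Minus-enzyme wells as background.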

In assay [11] the target is Cytochrome P450 2C9 (Homo sapiens) (UniProt P11712). The assay is described as follows: qHTS for inhibitors of CYP2C9 against the NCATS DSHEA and TCM libraries (AID 1919973).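 Note: luminogenic pro-luciferin CYP2C9 substrate turned into luciferin with NADPH regeneration; series mostly up to about 34 µM; % is set by controls: 0 for no effect and ±100 for the full control effect.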 The essentials:
as §2

Assay [12] deals with Cytochrome P450 2C19 (Homo sapiens) (UniProt P33261). The assay is described as follows: qHTS for inhibitors of CYP2C19 against the NCATS DSHEA and TCM libraries (AID 1919974).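 Note: luminescence from luciferin released by CYP2C19 oxidation of a pro-luciferin substrate.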 Note: potency is the fitted concentration of half-maximal effect. The essentials: as §2
A short description of assay [13]: KB-3-1 P-gp reporter qHTS against the NCATS DSHEA and TCM libraries (AID 1919975). Note: 0% is about no effect. An outline of the steps: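 Parental KB-3-1 cells, 500 cells/well, in DMEM with 10% FBS, exposed 72 h at 37 C to compounds in concentration-response. Viability read by CellTiter-Glo luminescence after 30 min at room temperature.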
For assay [14], the target named is Cytochrome P450 1A2 (Homo sapiens) (UniProt P05177). In words: qHTS for inhibitors of CYPIA2 against the NCATS DSHEA and TCM libraries (AID 1919976).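 Note: light from luciferin formed by CYP1A2 from a pro-luciferin substrate; series mostly up to about 37 µM; % is set by controls: 0 for no effect and ±100 for the full control effect.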 An outline of the steps:
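In this quantitative HTS, inhibition of recombinant human CYP1A2 was measured as loss of luciferin-derived luminescence. Turnover ran 30-45 min at RT after NADPH regeneration solution was added.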

A short description of assay [15]: qHTS Counterscreen for compound interference against the NCATS DSHEA and TCM libraries (AID 1919978).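 Note: compounds preincubated with 1 µM D-luciferin or buffer before detection reagent; % of control where 0% means no effect.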 To be noted: firefly luciferase detection reagent interference, luminescence. The essentials:
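Firefly luciferase detection reagent was added after compounds (19.5 nM–39.8 uM final) had been incubated 15 min at room temperature with 1 uM D-luciferin or with 100 mM phosphate buffer alone. Luminescence was read after 30 min at room temperature.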

A short description of assay [16]: Dual reporter qHTS for agonist of Pregnane X Receptor (hPXR) against the NCATS DSHEA and TCM libraries: Fluorescence readout (AID 1920058). Note: 0% is about no effect. The essentials:
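Measures viability of the PXR reporter HepG2 line by protease-substrate fluorescence (405/540 nm), taken 1 h after CellTiter-Fluor addition. Substances are tested as concentration series over a ~24 h exposure, with rifampicin as agonist control.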

The target of assay [17] is Nuclear receptor subfamily 1 group I member 2 (Homo sapiens) (UniProt O75469). The assay is described as follows: Dual reporter qHTS for agonist of Pregnane X Receptor (hPXR) against the NCATS DSHEA and TCM libraries: Luminescence readout (AID 1920059). Note: 0% is about no effect. The essentials: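 hPXR-Luc HepG2 cells, 2000/well in 5% charcoal-stripped FBS medium, attached 5 h, then exposed 24 h at 37C to compounds. Viability by CellTiter-Fluor, then luciferase luminescence with ONE-Glo.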

Assay [18] has the same target. In words: Dual reporter qHTS for antagonist of Pregnane X Receptor (hPXR) against the NCATS DSHEA and TCM libraries: Luminescence Readout (AID 1920060).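 Note: HepG2 cells carrying hPXR luciferase reporter stimulated with rifampicin at 2 µM; 0% is about no effect.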 The essentials: (§3)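 hPXR-Luc HepG2 cells exposed 24 h at 37 C to compounds with 2 uM rifampicin in antagonist mode; luciferase luminescence measured by ONE-Glo, with CellTiter-Fluor viability read beforehand.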
The nature of assay [19]: Dual reporter qHTS for antagonist of Pregnane X Receptor (hPXR) against the NCATS DSHEA and TCM libraries: Fluorescence Readout (AID 1920061). Note: 0% is about no effect. An outline of the steps: as §3
Assay [20] deals with Luciferin 4-monooxygenase (Photinus pyralis) (UniProt P08659). In words: Biochemical firefly luciferase enzyme assay for NPC (AID 624030).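 Note: purified P. pyralis luciferase at 10 nM with luciferin and ATP substrate; series mostly up to about 59 µM; 0% = DMSO and -100% = full luciferase inhibition by PTC124 control; nearly all actives have a fitted effect of over 70% in size.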 The essentials: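 Purified P. pyralis luciferase at 10 nM in 50 mM Tris Acetate (final), luminescence read within 5 minutes of enzyme addition to compounds. Activity normalised to PTC124 versus DMSO; concentration-response curves classed by r2, magnitude and activity.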
Chain of Luciferin 4-monooxygenase (Photinus pyralis) (P08659 whole entry, looked up): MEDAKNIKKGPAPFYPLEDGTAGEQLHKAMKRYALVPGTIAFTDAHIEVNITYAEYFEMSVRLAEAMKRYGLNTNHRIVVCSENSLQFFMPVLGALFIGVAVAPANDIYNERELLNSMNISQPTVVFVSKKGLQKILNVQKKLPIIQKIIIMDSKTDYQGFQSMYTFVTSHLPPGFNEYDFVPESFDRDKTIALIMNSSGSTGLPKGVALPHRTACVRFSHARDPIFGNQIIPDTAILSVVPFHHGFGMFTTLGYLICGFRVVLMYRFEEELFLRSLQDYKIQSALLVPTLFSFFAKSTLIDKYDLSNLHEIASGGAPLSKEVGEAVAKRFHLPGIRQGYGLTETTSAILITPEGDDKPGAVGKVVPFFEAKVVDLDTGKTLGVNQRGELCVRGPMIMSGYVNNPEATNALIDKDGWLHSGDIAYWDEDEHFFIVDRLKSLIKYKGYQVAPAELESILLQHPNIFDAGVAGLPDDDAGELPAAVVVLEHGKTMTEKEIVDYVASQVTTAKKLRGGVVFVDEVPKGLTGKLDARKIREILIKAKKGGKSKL

Chain of Nuclear receptor subfamily 1 group I member 2 (Homo sapiens) (O75469 whole entry, looked up): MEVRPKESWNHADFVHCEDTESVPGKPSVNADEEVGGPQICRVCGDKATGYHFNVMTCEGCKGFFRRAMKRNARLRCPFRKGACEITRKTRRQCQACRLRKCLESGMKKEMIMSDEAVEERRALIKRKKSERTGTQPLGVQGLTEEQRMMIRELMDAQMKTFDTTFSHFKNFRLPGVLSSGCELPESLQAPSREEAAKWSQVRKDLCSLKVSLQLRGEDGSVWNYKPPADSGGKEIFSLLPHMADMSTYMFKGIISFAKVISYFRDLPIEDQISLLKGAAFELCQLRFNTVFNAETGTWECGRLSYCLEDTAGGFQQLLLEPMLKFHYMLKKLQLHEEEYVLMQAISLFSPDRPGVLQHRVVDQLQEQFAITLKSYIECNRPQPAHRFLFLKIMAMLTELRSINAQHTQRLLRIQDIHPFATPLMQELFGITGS
Chain of Cytochrome P450 2C19 (Homo sapiens) (P33261 whole entry, looked up): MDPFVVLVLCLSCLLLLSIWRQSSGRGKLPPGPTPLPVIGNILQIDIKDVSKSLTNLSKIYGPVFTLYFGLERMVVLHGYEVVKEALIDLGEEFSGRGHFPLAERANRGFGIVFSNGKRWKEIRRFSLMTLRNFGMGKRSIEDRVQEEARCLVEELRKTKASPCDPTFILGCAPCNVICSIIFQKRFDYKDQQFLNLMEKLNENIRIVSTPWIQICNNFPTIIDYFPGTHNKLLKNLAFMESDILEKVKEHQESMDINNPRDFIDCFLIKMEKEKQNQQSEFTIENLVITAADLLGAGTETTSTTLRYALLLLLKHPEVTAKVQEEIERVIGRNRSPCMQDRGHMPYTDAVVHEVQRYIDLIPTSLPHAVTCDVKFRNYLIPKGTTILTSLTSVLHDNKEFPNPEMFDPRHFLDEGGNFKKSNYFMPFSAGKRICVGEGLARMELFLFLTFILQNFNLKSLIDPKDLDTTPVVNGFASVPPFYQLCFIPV
Chain of Cytochrome P450 2C9 (Homo sapiens) (P11712 whole entry, looked up): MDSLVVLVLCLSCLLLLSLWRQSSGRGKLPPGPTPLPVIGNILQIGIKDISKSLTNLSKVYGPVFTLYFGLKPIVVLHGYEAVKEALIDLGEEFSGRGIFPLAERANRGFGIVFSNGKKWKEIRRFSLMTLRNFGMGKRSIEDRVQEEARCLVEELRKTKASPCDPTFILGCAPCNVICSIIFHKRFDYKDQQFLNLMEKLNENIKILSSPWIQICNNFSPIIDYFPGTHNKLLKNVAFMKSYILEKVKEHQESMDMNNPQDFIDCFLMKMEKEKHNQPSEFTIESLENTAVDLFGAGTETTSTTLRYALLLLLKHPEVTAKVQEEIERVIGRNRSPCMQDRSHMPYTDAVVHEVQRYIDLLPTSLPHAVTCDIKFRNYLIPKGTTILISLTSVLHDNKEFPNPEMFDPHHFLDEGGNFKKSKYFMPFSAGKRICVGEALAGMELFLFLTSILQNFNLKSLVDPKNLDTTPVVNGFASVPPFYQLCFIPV
Chain of Nuclear receptor subfamily 1 group I member 3 (Homo sapiens) (Q14994 whole entry, looked up): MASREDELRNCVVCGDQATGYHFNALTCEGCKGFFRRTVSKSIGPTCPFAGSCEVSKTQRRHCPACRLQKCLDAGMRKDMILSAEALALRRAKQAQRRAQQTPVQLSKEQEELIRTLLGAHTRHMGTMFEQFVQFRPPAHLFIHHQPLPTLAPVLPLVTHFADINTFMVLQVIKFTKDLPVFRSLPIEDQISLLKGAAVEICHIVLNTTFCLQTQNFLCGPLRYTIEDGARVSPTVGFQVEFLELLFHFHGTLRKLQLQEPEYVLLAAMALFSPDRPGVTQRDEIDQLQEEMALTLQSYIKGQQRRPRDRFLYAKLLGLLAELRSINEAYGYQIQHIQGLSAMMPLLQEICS
Chain of Cytochrome P450 2D6 (Homo sapiens) (P10635 whole entry, looked up): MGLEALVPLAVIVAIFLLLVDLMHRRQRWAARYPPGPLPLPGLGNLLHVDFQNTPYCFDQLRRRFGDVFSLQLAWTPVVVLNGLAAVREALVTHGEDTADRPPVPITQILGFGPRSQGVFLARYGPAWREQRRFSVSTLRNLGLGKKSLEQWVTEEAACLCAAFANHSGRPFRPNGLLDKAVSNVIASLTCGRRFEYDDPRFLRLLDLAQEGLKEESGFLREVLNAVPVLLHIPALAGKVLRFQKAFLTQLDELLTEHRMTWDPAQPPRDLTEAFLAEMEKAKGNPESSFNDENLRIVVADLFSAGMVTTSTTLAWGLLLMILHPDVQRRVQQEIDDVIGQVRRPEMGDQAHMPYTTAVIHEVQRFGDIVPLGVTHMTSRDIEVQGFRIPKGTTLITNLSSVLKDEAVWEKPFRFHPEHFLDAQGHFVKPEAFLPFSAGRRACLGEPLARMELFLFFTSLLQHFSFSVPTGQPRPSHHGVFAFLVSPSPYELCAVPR
Chain of Cytochrome P450 1A2 (Homo sapiens) (P05177 whole entry, looked up): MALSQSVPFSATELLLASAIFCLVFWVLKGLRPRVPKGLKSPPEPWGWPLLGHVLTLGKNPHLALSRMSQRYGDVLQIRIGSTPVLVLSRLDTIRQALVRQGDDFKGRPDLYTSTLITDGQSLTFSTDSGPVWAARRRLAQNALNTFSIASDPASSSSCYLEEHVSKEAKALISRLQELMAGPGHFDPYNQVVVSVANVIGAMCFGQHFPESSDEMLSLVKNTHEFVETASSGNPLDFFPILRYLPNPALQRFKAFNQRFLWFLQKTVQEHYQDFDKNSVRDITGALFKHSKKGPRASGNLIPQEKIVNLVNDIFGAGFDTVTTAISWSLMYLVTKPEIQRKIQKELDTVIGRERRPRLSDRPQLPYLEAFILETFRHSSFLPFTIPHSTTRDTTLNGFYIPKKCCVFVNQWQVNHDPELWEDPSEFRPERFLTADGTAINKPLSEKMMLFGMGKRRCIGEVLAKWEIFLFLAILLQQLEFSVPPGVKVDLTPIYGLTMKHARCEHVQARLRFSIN
Chain of Voltage-gated inwardly rectifying potassium channel KCNH2 (Homo sapiens) (Q12809 whole entry, looked up): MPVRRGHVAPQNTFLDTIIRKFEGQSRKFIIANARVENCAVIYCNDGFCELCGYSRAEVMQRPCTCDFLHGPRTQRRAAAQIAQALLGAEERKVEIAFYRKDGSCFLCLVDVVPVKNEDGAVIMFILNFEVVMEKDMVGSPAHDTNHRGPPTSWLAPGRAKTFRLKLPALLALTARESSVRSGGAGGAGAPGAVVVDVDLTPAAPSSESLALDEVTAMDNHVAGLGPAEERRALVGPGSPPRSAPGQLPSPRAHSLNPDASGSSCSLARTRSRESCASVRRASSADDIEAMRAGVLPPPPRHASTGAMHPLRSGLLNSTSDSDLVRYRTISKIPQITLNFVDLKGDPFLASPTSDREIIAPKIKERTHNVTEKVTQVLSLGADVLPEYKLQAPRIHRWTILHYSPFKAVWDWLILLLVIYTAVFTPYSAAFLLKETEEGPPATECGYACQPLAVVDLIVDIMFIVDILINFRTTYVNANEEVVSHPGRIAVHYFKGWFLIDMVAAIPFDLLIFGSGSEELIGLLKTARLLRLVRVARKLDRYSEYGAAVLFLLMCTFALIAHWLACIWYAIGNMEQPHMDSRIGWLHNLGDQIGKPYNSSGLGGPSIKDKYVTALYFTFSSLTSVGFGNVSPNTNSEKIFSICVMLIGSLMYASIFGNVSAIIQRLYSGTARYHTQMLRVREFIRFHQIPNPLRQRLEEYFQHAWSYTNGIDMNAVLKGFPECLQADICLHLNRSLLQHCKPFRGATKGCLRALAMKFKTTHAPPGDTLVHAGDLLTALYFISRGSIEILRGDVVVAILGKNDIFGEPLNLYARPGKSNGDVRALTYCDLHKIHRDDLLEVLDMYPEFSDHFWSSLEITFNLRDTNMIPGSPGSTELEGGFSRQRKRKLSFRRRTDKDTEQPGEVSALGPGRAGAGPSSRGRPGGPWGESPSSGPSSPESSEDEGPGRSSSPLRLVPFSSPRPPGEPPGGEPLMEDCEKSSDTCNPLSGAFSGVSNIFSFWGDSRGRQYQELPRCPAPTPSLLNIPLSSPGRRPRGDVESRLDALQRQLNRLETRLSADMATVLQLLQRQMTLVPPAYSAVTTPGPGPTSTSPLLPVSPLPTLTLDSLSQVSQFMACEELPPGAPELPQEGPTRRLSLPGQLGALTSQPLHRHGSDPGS
Chain of Cytochrome P450 3A4 (Homo sapiens) (P08684 whole entry, looked up): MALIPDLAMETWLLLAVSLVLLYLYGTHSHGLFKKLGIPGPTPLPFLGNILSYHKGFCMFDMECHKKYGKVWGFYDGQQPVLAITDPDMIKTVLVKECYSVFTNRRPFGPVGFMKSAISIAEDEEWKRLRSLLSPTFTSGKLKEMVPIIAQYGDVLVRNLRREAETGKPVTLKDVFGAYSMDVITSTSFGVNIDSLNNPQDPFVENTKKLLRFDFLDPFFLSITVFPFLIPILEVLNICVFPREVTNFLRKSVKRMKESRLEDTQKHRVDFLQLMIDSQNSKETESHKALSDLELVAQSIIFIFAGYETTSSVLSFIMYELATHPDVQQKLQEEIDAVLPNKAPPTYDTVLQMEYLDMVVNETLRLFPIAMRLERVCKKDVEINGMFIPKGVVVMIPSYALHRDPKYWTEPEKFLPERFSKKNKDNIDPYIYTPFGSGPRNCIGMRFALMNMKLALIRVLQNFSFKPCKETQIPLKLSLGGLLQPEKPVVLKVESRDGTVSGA

On to `N#CC(=C(/N)Sc1ccccc1N)/C(C#N)=C(\N)Sc1ccccc1N`, for which, in assay [1], the molecule was called inactive. Besides, in assay [2], the Potency is 5.15 µM (active).
Consider `C[N+](C)(C)CCC(=O)c1cccc2ccccc12`, for which the Potency result in assay [3] and in [4] was “inactive” throughout.
Regarding `CC/C=C\C/C=C\C/C=C\C/C=C\C/C=C\CCCCCC(=O)O`, the activity change, negative = cytotoxicity in assay [5] was -18.6% [at 5 µM]. In addition, the activation in assay [6] is -16.7% [at 5 µM]; in [16] it was -9.65% [at 5 µM]; in [17], -6.56% [at 5 µM]. Besides, the activity change, negative = cytotoxic in assay [7] was -0.254% [at 3.42 µM]. For the same molecule, the activity change, negative = inhibition was -1.31% [at 3.42 µM] in [8]; -3.67% [at 4.27 µM] in assay [10]; -17.1% [at 3.26 µM] in [13]; -29.3% [at 5 µM] in assay [18]; 2.07% [at 5 µM] in assay [19]. Also, the call in assay [9] and in assay [14] was inactive. Besides, the Potency result in assay [11] and in [12] was “inactive” each time. The max response in assay [15] was 0.0363%.
In the case of `OCc1cc([C@@H](O)CNCCCCCCOCCCCc2ccccc2)ccc1O`, in [20], the Potency result was “inactive”.
In the case of `CCCCC[C@H](O)CC(=O)CCc1ccc(O)c(OC)c1`, the molecule was called inactive in assay [5], in assay [6], in assay [7], in assay [8], in assay [10] and in assay [13]. The call in assay [16], in [17], in assay [18] and in assay [19] was inactive. For the same molecule, in [11], the Potency result is “inactive”. The Potency in assay [12] is 14.1 µM (active). For the same molecule, the max response in assay [15] is 0.254%.
